Several values for one entry are separate records, joined by “and”; a condition that tells them apart may be missing. Equal values may be shown once. Records with an inconclusive call do not appear. Activity calls are given as the source filed them. Unless noted, calls come from the whole dose curve; as a rule, active = well fitted curve in the direction sought with a large enough effect; inconclusive = small, poorly fitted or top-dose-only effect, or another doubt; inactive = no such curve, though single readings can be large; an effect the other way counts as inactive or inconclusive.
What was measured:
[1] = qHTS assay for environmental chemicals that activate the Aryl hydrocarbon Receptor (AhR) signaling pathway (AID 651777); details: 1A2-DRE human hepatoma cells, luciferase, 24 h; activation: stronger effect = higher value; note: nearly all actives have a fitted effect of over 15% in size; note: potency is the fitted concentration of half-maximal effect; for activation: % of control where 0% means no effect
Outline: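 Concentration–response screening used 1,200 1A2-DRE cells per well, 24 hr compound exposure (37 C, 5% CO2), and One-Glo luminescence as the AhR-driven CYP1A2 reporter signal.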

[2] = molecular target: Peroxisome proliferator-activated receptor alpha (Homo sapiens) (UniProt Q07869); test: qHTS assay for small molecule agonists of the peroxisome proliferator-activated receptor alpha (PPARalpha) signaling pathway (AID 651778); details: PathHunter PPARalpha complementation, chemiluminescence, 6 h; stronger effect = higher value; note: % of control where 0% means no effect
Outline: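 Cells plated at 2,000/well and held overnight at 37 C, 5% CO2, then compound added by pin tool for 6 hr; after PathHunter detection reagent and 60 min at room temperature, chemiluminescence from enzyme complementation was read.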

[3] = molecular target: Nuclear receptor ROR-gamma (Homo sapiens) (UniProt P51449); test: qHTS assay for small molecule antagonists of the retinoid-related orphan receptor gamma (ROR-gamma) signaling pathway (AID 651802); note: nearly all actives have a fitted effect of over 60% in size; note: potency is the fitted concentration of half-maximal effect
Outline: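 Steps: cells dispensed; compound or DMSO transferred by pin tool; doxycycline added to induce the ROR response element-driven luciferase; plates held 16hr at 37C; ONE-Glo added and luminescence measured.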

[4] = qHTS assay for small molecule antagonists of the retinoid-related orphan receptor gamma (ROR-gamma) signaling pathway - cell viability counter screen (AID 720652; active = well fitted curve in the direction sought with a large enough effect in the repeat runs; an effect the other way counts as inactive or inconclusive;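 note: CHO reporter cells with doxycycline-induced ROR-gamma expression; series mostly up to about 92 µM; compound exposure lasted 16 hr before ATP read; % is set by controls: 0 for no effect and ±100 for the full control effect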)
Outline: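 Steps: seed CHO cells bearing TET-inducible ROR and ROR response element-luciferase; rest 5 hr at 37 C; add compound, then doxycycline; incubate 16 hr; add CellTiter-Glo and read luminescence as ATP-based viability.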

[5] = qHTS assay for small molecule agonists of the antioxidant response element (ARE) signaling pathway measured by Nrf2-dependant transcriptional activity - cell viability counter screen (AID 720653; active = well fitted curve in the direction sought with a large enough effect in the repeat runs; an effect the other way counts as inactive or inconclusive; note: % is set by controls: 0 for no effect and ±100 for the full control effect); details: ARE-bla HepG2 viability, CellTiter-Glo ATP luminescence, 16 h; stronger effect = lower value
Outline: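 ARE-bla HepG2 cells (2,000/well) rested 5 hrs at 37C/5% CO2, then exposed to compounds in DMSO for 16 hrs. Viability was read in the same wells as intracellular ATP by luminescence, 30 min at room temperature after reagent addition.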

[6] = qHTS Assay for Identifying Gametocytocidal Compounds (AID 743244);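 note: % is set by controls: 0 for no effect and ±100 for the full control effect; actives lower the fluorescent signal which means gametocytes are killed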; details: P. falciparum 3D7 stage III-V gametocytes, alamarBlue, 72 h; max response: stronger effect = lower value
Outline: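 A resazurin-based viability read-out was applied to mature P. falciparum gametocytes: 72 h compound treatment, then 24 h dye incubation, with falling fluorescence signalling gametocytocidal effect.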

[7] = qHTS assay for cell viability of HEK293 cells (AID 743288); details: ATP luminescence (CellTiter-Glo), 18 h, stronger effect = lower value; note: % is set by controls: 0 for no effect and ±100 for the full control effect; nearly all actives have a fitted effect of over 50% in size
Outline: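 Steps: plate 2,000 parental HEK293 cells per well; incubate ≥5 h, 37 C; add compounds in DMSO; incubate 18 h, 37 C; add CellTiter-Glo; wait 30 min at room temperature; read luminescence.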

[8] = qHTS assay for cell viability of the p53RE-bla HCT-116 cell line (AID 743292); note: % is set by controls: 0 for no effect and ±100 for the full control effect; nearly all actives have a fitted effect of over 55% in size
Outline: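 Compound-exposed HCT-116 (p53RE-bla) cells, 4,000 per well, were kept 16 h at 37 C following a 5 h preincubation. Cell number was estimated from total ATP by CellTiter-Glo luminescence read after 30 min at room temperature.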

[9] = qHTS assay for small molecule agonists of the antioxidant response element (ARE) signaling pathway measured by Nrf2-dependant transcriptional activity (AID 720636; active = well fitted curve in the direction sought with a large enough effect in the repeat runs; an effect the other way counts as inactive or inconclusive;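 note: HepG2 cells with an ARE-driven luciferase reporter; % of control where 0% means no effect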)
Outline: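 Attachment 6 hr at 37 C, then compound versus DMSO vehicle for 16 hr in ARE-luc HepG2 cells (1% dialyzed FBS); luminescence recorded 30 min after ONE-Glo addition at room temperature.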

[10] = qHTS for compounds that reverse cellular toxicity of Amyloid beta (A-beta) peptide in yeast: LOPAC Validation Assay (AID 720559);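 note: plate controls were DMSO for no effect and equimolar ferric chloride plus clioquinol rescue for full effect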
Outline: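 Yeast expressing toxic A-beta grown with pinned compounds at 30 C for 48 hr. Growth measured as absorbance at 600 nm; data normalized to DMSO and to an equimolar FeCl3/clioquinol mixture as positive control.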

[11] = qHTS for Activators of Parkin Expression: LOPAC Validation Assay (NLuc Reporter) (AID 720572;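 note: 0% = DMSO and 100% = positive control compound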)
Outline: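 Cells harboring the Parkin-promoter coincidence reporter were treated for 24 h at seven concentrations. NLuc output was measured sequentially after the FLuc channel and scaled between DMSO and positive control values.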

[12] = qHTS for Activators of Parkin Expression: LOPAC Validation Assay (FLuc Reporter) (AID 720573;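 note: 0% = DMSO and 100% = positive control compounds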)
Outline: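 Neuronal cell line stably expressing FLuc/NLuc coincidence reporter under the Parkin promoter, 1,500 cells/well, dosed 24 h after seeding in 7-point series for 24 h at 37 C. FLuc luminescence read; normalized to DMSO and positive control (100%).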

[13] = molecular target: T1, Hexokinase-4 (Homo sapiens) + Glucokinase regulatory protein (Homo sapiens) (UniProt P35557+Q14397); test: qHTS assay for inhibitors of recombinant human GCK-GKRP interaction: Diaphorase-coupled assay (AID 743205)
Outline: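 Compounds pre-incubated 20 min with substrate, then 10 nM GST-GCK with 10 nM FLAG-GKRP added. GCK activity coupled via G6PDH and diaphorase to resorufin (5 mM glucose, 0.4 mM ATP, 0.15 mM NADP+, pH 7.6), read kinetically over 30 minutes at Ex 525/Em 590 nm.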

[14] = molecular target: T1, Hexokinase-4 (Homo sapiens) + Glucokinase regulatory protein (Homo sapiens); test: qHTS assay for inhibitors of recombinant human GCK-GKRP interaction: ADP-Glo assay (AID 743206);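 note: plate controls were DMSO plus enzyme for no effect and no enzyme for full effect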
Outline: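 Pin-transferred compounds meet a 15 nM GST-GCK/15 nM FLAG-GKRP/2 uM S6P mix (dispense concentrations). ATP is then added to 0.4 mM final with 5 mM glucose, and the reaction runs 60 min at room temperature. ADP is quantified luminescently.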

[15] = molecular target: T1, Hexokinase-4 (Homo sapiens) + Glucokinase regulatory protein (Homo sapiens); test: qHTS assay for inhibitors of recombinant human GCK-GKRP interaction: HTRF assay (AID 743207);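 note: 0% = DMSO with GCK present and -100% = DMSO wells lacking GCK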
Outline: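 HTRF binding of 5 nM GST-GCK and 5 nM FLAG-GKRP with 2 uM S6P in pH 7.1 Hepes buffer (MgCl2, KCl, DTT, Tween 20, BSA). Anti-FLAG XL665 and anti-GST donor added, 60 min at room temperature; 665/615 nm read, normalized to with- and without-GCK controls.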

T1 sequence (P35557 whole entry, looked up): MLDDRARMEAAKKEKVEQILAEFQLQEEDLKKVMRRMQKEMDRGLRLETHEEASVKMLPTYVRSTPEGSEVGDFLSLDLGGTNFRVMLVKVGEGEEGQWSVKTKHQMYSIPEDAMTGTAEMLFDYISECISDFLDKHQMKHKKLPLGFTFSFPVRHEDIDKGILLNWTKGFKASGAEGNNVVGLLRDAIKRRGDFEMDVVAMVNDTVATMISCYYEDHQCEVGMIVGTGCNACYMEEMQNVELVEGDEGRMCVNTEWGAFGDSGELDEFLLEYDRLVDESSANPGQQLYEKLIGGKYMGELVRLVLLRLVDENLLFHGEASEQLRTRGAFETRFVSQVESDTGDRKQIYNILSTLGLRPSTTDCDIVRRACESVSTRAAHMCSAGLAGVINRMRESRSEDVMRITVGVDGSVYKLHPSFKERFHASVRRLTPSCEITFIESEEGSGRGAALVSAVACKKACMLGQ
T1 sequence (Q14397 whole entry, looked up): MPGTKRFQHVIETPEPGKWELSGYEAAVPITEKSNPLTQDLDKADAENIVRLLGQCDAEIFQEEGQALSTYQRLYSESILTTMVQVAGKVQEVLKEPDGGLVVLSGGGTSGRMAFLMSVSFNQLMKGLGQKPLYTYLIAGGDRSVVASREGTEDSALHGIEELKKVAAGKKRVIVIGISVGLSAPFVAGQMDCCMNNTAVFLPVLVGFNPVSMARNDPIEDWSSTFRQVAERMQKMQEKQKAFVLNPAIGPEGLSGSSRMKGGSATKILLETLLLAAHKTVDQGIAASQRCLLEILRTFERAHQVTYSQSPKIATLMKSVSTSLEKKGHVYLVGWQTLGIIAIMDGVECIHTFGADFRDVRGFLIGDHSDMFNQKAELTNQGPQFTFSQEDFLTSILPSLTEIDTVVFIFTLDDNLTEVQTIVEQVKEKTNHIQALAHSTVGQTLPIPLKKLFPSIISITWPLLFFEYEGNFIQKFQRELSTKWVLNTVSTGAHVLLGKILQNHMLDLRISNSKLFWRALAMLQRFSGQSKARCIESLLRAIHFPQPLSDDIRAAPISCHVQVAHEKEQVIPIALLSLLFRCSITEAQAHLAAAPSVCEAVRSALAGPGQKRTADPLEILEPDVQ
Chain of Peroxisome proliferator-activated receptor alpha (Homo sapiens) (Q07869 whole entry, looked up): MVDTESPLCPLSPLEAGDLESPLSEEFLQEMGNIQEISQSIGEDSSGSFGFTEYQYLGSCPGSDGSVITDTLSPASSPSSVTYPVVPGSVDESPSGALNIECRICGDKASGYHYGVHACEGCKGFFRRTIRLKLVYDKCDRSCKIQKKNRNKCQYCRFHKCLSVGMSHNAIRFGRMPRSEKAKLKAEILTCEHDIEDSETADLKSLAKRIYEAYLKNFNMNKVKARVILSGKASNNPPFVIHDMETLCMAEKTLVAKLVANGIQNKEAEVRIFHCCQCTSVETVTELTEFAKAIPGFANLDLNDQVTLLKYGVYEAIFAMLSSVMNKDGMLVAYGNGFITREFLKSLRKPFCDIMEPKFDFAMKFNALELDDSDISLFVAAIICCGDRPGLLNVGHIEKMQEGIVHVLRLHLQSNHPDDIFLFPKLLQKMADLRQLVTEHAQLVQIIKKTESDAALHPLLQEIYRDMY
Chain of Nuclear receptor ROR-gamma (Homo sapiens) (P51449 whole entry, looked up): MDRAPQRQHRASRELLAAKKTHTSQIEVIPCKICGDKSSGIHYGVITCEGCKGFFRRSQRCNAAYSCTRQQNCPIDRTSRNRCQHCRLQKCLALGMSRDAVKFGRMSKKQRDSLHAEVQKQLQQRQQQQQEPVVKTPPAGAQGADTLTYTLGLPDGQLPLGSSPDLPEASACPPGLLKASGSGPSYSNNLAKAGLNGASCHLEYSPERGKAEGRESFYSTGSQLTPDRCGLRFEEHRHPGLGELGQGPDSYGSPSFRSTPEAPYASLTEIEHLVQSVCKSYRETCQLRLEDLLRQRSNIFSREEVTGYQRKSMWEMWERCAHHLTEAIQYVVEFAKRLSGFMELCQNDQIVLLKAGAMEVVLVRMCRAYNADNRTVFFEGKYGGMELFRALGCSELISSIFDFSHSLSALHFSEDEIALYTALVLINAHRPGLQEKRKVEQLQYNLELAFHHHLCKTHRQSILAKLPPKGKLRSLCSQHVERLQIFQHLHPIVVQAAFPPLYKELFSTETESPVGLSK

COc1ccc(C(=O)c2ccccc2)c(O)c1
inactive: activation [1] 8.63% and 11.4% | max response [2] 1.86% and -0.894% | Potency [3] | outcome [4] | max response [5] 6% and -1.76% | max response [6] -10.7% | max response [7] -9.22% and -8.85% | outcome [8]

CCOc1ccccc1C(N)=O
inactive: activation [1] 0.471% | max response [2] -1.03% | Potency [3] | outcome [9] | outcome [4] | max response [5] 5.3% | max response [6] 14% | max response [7] 9.95% | outcome [8]

CCCN(CCC)S(=O)(=O)c1ccc(C(=O)O)cc1
inactive: activation [1] -1.19% and -0.648% | max response [2] -6.45% and -0.148% | Potency [3] | outcome [9] | outcome [4] | max response [5] 9.27% and -1.08% | max response [6] 12.9% | max response [7] 7.44% and -5.93% | outcome [8]

COc1ccc2c(c1)c1c3n2CCN(C)C3=NCC1
inactive: max response [6] 18.4%

CCCCCCCCOc1ccc(C(=O)c2ccccc2)c(O)c1
inactive: activation [1] -9.5% | outcome [9] | max response [5] -12.5% | max response [6] -5.25% | max response [7] -9.08% | outcome [8]

Oc1c(Cl)cc(Cl)c(Cl)c1Cc1c(O)c(Cl)cc(Cl)c1Cl
inactive: activation [1] 3.13% and 3.58% | max response [2] 1.56% and 1.87% | outcome [9] | max response [6] 14.7% | outcome [8]
active: Potency [3] 1.06 µM

Oc1ccc(Cl)cc1Cc1cc(Cl)ccc1O
inactive: activation [1] -1.39% and 3.39% | outcome [4] | max response [6] 0.972% | outcome [8]

C#C[C@]1(O)CC[C@H]2[C@@H]3CCC4=Cc5oncc5C[C@]4(C)[C@H]3CC[C@@]21C
inactive: activation [1] 0.604% | max response [2] -4.33% | outcome [9] | max response [5] 1.42% | max response [6] -4.72% | max response [7] -10.7% | outcome [8]

CC(C)(C)CC(C)(C)c1ccc(O)c(-n2nc3ccccc3n2)c1
inactive: activation [1] 5.11% | max response [2] 12.6% | outcome [9] | max response [5] 4.4% | max response [6] -5.06% | max response [7] -13.9%

CCOc1ccc(NC(C)=O)cc1
inactive: activation [1] 1.23% and 0.542% | max response [2] -5.21% and -4.18% | Potency [3] | outcome [9] | outcome [4] | max response [5] 3.98% and -0.784% | max response [6] 18.5% | max response [7] -2.1% and -6.16% | outcome [8]

O=C(O)Cc1csc(-c2ccc(Cl)cc2)n1
inactive: max response [6] -4.61%

C=C[C@@]1(C)CC(=O)[C@]2(O)[C@@]3(C)[C@@H](O)CCC(C)(C)[C@@H]3[C@H](O)[C@H](OC(C)=O)[C@@]2(C)O1
active: Potency [1] 17.8 µM
inactive: max response [2] 0.227% | max response [5] 4.11% | max response [6] -8.6% | max response [7] -8.77% | outcome [8]

CC(C)(C)NC[C@H](O)COc1nsnc1N1CCOCC1
inactive: outcome [10] | outcome [11] | outcome [12] | outcome [13] | outcome [14] | outcome [15] | max response [6] -3.64%

CCNC(=O)NCc1cccc(Cl)c1
inactive: max response [6] 8.55%

CN(C)C(=O)Nc1ccc(Cl)c(Cl)c1
inactive: max response [2] 0.591% | max response [5] 12.2% | max response [6] -3.3% | max response [7] -11.4% | outcome [8]

CCOC(=O)[C@H](CCc1ccccc1)N[C@@H](C)C(=O)N1[C@H](C(=O)O)C[C@H]2CCCC[C@@H]21
inactive: outcome [10] | outcome [11] | outcome [12] | outcome [13] | outcome [14] | outcome [15] | max response [6] -0.763% and -2.8% and 30%

COc1cc(O)c(C(=O)c2ccccc2)cc1S(=O)(=O)O
inactive: max response [6] -9.98%

C/C=C/c1ccc(O)c(OC)c1
inactive: activation [1] 3.77% and 1.82% | max response [2] -4.52% and -2.32% | Potency [3] | outcome [9] | outcome [4] | max response [5] -8.93% and -1.72% | max response [6] 26.3% | max response [7] -4.69% and 11.4% | outcome [8]

NCCNc1cccc2ccccc12
active: Potency [1] 39.8 µM
inactive: max response [2] -2.74% and -3.34% | outcome [9] | max response [5] -8.07% and -42.5% | max response [7] -10.4% and -20.5% | outcome [8]

CCCCCCCC/C=C\CCCCCCCCN
inactive: activation [1] -0.319% | max response [2] 0.202% | outcome [9] | max response [5] 3.81% | max response [6] -6.53% | max response [7] -0.943% | outcome [8]

From PubChem BioAssay (NCATS)
